The source made the active and inactive calls. Unless noted, no rule for the calls is given here.
How the values were obtained:
[1] = test system: Wnt5a (protein binding on small-molecule microarray); test: small molecules binding Wnt5a protein – biophysical, small-molecule microarray, 635/667 nm fluorescence, primary screen (AID 1142); conditions: 635 nm fluorescence, higher = more signal;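 also: fluorescence read at 667 nm with signal to noise per printed feature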
[2] = ATP-based viability of Huh7 replicon cells – cell-based, CellTiter-Glo luminescence, basal, 48 h, cytotoxicity control for HCV replication inhibitor project, primary screen (AID 1143); conditions: higher = more signal, called active from +8 up or from −8 down;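 also: Huh7 hepatoma cells carrying a hepatitis C replication reporter with no stimulus; test concentration not given here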
[3] = Pseudomonas biofilm growth suppression – PAO1 strain, BacTiter-Glo luminescence, LB-PBS, primary screen (AID 1144); conditions: P. aeruginosa PAO1 biofilm, 12 h, higher = more signal
[4] = basal CRE-LacZ reporter activity in PC12 – cell-based, unstimulated, primary screen (AID 1145); conditions: no forskolin, luminescence, 4.5 h, higher = more signal, called active from +8 up or from −8 down
[5] = forskolin-driven CRE-LacZ activity in PC12 – cell-based, CRE-LacZ reporter, forskolin-stimulated, primary screen (AID 1146); conditions: luminescence, 4.5 h, higher = more signal, called active from +8 up or from −8 down;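 also: PC12 cells with 6xCRE LacZ reporter stimulated by forskolin 10 µM; beta-galactosidase reporter signal reflecting CREB driven transcription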
[6] = target: Streptavidin (Streptomyces avidinii) (UniProt P22629); test: compounds binding control protein streptavidin – biophysical, small-molecule microarray, 635/667 nm fluorescence, artefact control for SMM compound annotation, primary screen (AID 1147); conditions: higher = more signal;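 also: signal reflects streptavidin binding to arrayed compounds as a control protein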
[7] = probe aInhba binding on compound microarray – biochemical, small-molecule microarray, 635/667 nm fluorescence, primary screen (AID 1148); conditions: higher = more signal;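 also: score merges 667nm spot fluorescence with signal-to-noise for antibody binding to printed compounds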
[8] = target: Torsin-1A (Homo sapiens) (UniProt O14656); test: TOR1A wild-type binding on microarray – cell lysate, small-molecule microarray, lysate, 635/667 nm, primary screen (AID 1149); conditions: COS7 hTOR1A-WT lysate, 635 nm fluorescence, higher = more signal
[9] = target: Torsin-1A (Homo sapiens) (UniProt O14656); test: torsin A mutant lysate binding on microarrays – cell lysate, small-molecule microarray, COS7 lysate, 635/667 nm fluorescence, primary screen (AID 1150); conditions: COS7 hTOR1A mutant lysate, 635 nm fluorescence, higher = more signal;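 also: score pools 667 nm emission and signal to noise measuring lysate protein binding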
[10] = test system: Sonic hedgehog protein (Shh); test: Sonic hedgehog microarray binding compounds – biochemical, small-molecule microarray, 635/667 nm fluorescence, primary screen (AID 1151); conditions: 635 nm fluorescence, higher = more signal;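 also: Shh protein binding to compounds spotted on small-molecule microarray slides; score combines spot fluorescence intensity with signal-to-noise across triplicate slides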
[11] = optical density shifts of acrAB sulA E. coli – strain DRC41, OD650, 48 h, E. coli filamentation inducer project, primary screen (AID 1152); conditions: higher = more signal, called active from +8 up or from −8 down;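 also: E. coli MC1000 strain DRC41 lacking acrAB efflux pump and sulA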
[12] = probe aLefty1 binding on compound microarray – biochemical, small-molecule microarray, 635/667 nm fluorescence, primary screen (AID 1153); conditions: higher = more signal;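 also: score merges spot fluorescence with signal-to-noise ratio from the scanned slide images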
[13] = plasmodial surface anion channel blockers, osmotic lysis – cell-based, P. falciparum Indochina, OD700, 1 h, primary screen (AID 1154); conditions: P. falciparum Indochina infected RBC osmotic lysis, higher = more signal, called active from +8 up or from −8 down
[14] = plasmodial surface anion channel blockers, osmotic lysis – cell-based, P. falciparum Indochina, OD700, 2 h, primary screen (AID 1155);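 also: lysis reports solute entry through the parasite surface anion channel PSAC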; conditions: P. falciparum Indochina infected erythrocytes, higher = more signal, called active from +8 up or from −8 down
[15] = changes in parasitized red cell lysis, either direction – P. falciparum Indochina, OD700, 3 h, PSAC antagonist project, primary screen (AID 1156); conditions: P. falciparum-infected erythrocytes, osmotic lysis, higher = more signal, called active from +8 up or from −8 down
[16] = plasmodial surface anion channel blockers, osmotic lysis – cell-based, P. falciparum Indochina, OD700, 18 h, primary screen (AID 1157); conditions: P. falciparum Indochina infected erythrocytes, osmotic lysis OD700, 18 h; higher = more signal, called active from +8 up or from −8 down
[17] = S6 kinase pathway phospho-S6 level changes – cell-based, A549, cytoblot, luminescence, serum-stimulated, primary screen (AID 1158); conditions: 5 h, higher = more signal;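 also: serum-stimulated A549 lung adenocarcinoma cells; signal is phosphorylated S6 detected by cytoblot immunostaining with HRP secondary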
[18] = target: NADPH oxidase 2 (Homo sapiens) (UniProt P04839); test: compounds shifting NOX2 Amplex Red fluorescence – cell-based, HEK293-NOX2, PMA-stimulated, NOX inhibitor project, primary screen (AID 1159); conditions: 45 min, higher = more signal, called active from +8 up or from −8 down; also: test concentration not given here
[19] = target: NADPH oxidase 4 (Homo sapiens) (UniProt Q9NPH5); test: compounds shifting NOX4 Amplex Red fluorescence – cell-based, HEK293-NOX4, tetracycline-induced, NOX inhibitor project, primary screen (AID 1160); conditions: HEK293-NOX4, Amplex Red H2O2 fluorescence, 45 min; higher = more signal, called active from +8 up or from −8 down
[20] = target: NADPH oxidase 5 (Homo sapiens) (UniProt Q96PH1); test: compounds shifting NOX5 Amplex Red fluorescence – cell-based, HEK293-NOX5, NOX inhibitor project, primary screen (AID 1161); conditions: HEK293-NOX5, ionomycin, 45 min, higher = more signal
NADPH oxidase 5 (Homo sapiens), sequence (Q96PH1 whole entry, looked up): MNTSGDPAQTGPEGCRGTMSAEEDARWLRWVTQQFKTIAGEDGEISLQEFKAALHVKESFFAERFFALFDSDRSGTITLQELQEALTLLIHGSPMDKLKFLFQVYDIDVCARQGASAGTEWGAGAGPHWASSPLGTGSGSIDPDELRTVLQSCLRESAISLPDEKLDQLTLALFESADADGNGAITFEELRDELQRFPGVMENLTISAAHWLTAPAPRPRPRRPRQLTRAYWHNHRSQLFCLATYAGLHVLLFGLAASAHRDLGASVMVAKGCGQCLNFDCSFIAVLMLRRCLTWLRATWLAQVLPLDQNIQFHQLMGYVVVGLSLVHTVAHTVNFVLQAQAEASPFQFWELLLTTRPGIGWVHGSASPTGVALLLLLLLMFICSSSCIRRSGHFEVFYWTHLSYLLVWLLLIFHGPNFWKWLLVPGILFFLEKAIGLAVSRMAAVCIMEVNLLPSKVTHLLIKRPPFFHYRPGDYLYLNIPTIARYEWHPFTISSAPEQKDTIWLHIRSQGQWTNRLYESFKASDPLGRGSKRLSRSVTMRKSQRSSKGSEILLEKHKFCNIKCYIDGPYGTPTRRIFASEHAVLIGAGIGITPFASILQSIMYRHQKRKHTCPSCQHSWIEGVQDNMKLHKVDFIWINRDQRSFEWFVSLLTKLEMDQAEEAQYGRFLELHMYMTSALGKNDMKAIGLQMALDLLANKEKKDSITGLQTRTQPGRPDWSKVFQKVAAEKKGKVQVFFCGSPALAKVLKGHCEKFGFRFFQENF

NADPH oxidase 2 (Homo sapiens), sequence (P04839 whole entry, looked up): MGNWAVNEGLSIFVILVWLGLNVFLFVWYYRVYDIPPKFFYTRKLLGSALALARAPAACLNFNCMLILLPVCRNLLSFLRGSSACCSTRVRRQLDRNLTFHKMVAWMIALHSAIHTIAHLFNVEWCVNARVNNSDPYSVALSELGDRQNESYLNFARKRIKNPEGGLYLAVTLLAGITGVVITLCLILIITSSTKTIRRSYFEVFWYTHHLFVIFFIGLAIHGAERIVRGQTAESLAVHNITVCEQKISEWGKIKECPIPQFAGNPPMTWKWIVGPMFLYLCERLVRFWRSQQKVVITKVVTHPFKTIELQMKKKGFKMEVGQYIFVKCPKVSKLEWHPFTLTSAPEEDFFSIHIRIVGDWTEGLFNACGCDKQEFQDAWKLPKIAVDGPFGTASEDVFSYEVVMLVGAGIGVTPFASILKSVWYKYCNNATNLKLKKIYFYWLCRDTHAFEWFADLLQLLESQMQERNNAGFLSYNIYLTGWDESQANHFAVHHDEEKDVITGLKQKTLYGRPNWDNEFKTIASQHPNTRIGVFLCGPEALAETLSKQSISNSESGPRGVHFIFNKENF
Torsin-1A (Homo sapiens), sequence (O14656 whole entry, looked up): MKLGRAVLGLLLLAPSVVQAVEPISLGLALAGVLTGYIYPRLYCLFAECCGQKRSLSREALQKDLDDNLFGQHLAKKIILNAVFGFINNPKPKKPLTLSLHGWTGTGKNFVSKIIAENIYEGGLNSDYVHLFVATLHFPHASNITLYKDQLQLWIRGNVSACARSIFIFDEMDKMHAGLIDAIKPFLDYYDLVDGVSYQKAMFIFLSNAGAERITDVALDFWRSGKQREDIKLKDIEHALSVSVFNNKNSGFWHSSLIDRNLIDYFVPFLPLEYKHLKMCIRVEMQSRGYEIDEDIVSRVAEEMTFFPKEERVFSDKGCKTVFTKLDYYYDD
Streptavidin (Streptomyces avidinii), sequence (P22629 whole entry, looked up): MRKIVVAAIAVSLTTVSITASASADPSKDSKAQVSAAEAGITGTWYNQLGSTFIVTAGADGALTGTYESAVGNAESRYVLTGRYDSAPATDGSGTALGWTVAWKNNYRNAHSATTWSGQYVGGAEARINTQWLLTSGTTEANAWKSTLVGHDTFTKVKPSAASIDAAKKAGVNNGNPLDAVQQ
NADPH oxidase 4 (Homo sapiens), sequence (Q9NPH5 whole entry, looked up): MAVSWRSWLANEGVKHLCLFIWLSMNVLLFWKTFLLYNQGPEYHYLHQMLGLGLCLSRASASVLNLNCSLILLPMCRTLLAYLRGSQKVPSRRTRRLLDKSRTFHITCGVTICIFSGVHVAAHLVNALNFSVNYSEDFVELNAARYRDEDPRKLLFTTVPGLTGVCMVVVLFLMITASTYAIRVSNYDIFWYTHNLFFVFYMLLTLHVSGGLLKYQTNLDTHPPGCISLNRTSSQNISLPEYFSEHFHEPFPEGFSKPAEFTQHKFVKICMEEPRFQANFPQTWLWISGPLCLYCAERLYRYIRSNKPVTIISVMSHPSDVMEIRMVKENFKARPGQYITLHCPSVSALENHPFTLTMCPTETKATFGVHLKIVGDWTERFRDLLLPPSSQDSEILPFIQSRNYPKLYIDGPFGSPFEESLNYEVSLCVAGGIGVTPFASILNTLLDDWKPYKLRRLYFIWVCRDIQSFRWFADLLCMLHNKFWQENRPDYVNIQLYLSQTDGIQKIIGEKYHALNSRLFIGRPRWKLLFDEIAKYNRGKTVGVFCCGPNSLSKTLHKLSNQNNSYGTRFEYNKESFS

| Structure (SMILES) | composite z-score [1] | z-score [2] | z-score [3] | z-score [4] | z-score [5] | composite z-score [6] | composite z-score [7] | composite z-score [8] | composite z-score [9] | composite z-score [10] | z-score [11] | composite z-score [12] | z-score [13] | z-score [14] | z-score [15] | z-score [16] | z-score [17] | z-score [18] | z-score [19] | z-score [20] |
| --- | --- | --- | --- | --- | --- | --- | --- | --- | --- | --- | --- | --- | --- | --- | --- | --- | --- | --- | --- | --- |
| CC(=O)NCCCC[C@@H]1NC(=O)[C@H]2C[C@@H](C(=O)NCCCCCCN(C)C)[C@@H](c3cccc(OCCO)c3)N2C1=O | 0.906 | -0.102 (inactive) | -0.542 (inactive) | 0.0084 (inactive) | 0.172 (inactive) | 0.369 | 0.222 | 1.37 | 1.88 | 2.22 | -0.179 (inactive) | 0.257 | 2.81 (inactive) | 0.461 (inactive) | 1.25 (inactive) | 0.376 (inactive) | 0.317 | 0.779 (inactive) | 0.301 (inactive) | 1.44 |
| COc1cc(Cc2cc3c(c(CCc4ccccc4)n2)[Si](C(C)C)(C(C)C)OC3)cc(OC)c1OC | -0.179 | -1.86 (inactive) | -0.554 (inactive) | -0.0989 (inactive) | 0.132 (inactive) | 0.977 | -0.159 | 0.1 | 0.0658 | 0.553 | -0.655 (inactive) | -0.0501 | 2.06 (inactive) | 0.481 (inactive) | -0.411 (inactive) | -0.232 (inactive) | -0.475 | -0.195 (inactive) | -0.231 (inactive) | -2.59 |
| CN1C(=O)C2C=CC(C(O)C3CC=CCC3)N(Nc3ccccc3)C2C1=O (stereo not given) | 0.521 | 0.758 (inactive) | -0.269 (inactive) | -0.333 (inactive) | 0.0874 (inactive) | 0.505 | 0.208 | 0.664 | 1.06 | 1.57 | -1.08 (inactive) | 0.346 | 0.756 (inactive) | 0.0735 (inactive) | -0.139 (inactive) | 0.459 (inactive) | -0.879 | -1.81 (inactive) | -3.23 (inactive) | -3.05 |
| CCCC=C(CCC)[C@@H](NC(=O)c1ccccc1)c1ccccc1 | -0.149 | -1.26 (inactive) | 0.202 (inactive) | -0.561 (inactive) | 1.28 (inactive) | 0.405 | 0.0968 | -0.106 | -0.0692 | -0.289 | -0.845 (inactive) | 0.221 | 1.37 (inactive) | 0.894 (inactive) | 0.131 (inactive) | 0.812 (inactive) | 0.316 | -0.523 (inactive) | 0.304 (inactive) | 0.895 |
| CCOC(=O)C[C@H]1[C@H](OC(=O)c2cc3ccccc3oc2=O)[C@@H](NC(=O)C2CCCCC2)c2cc(OCCCO)ccc2N1C(=O)c1ccc2ccccc2n1 | 0.156 | -0.271 (inactive) | -0.686 (inactive) | 6.62 (inactive) | 0.821 (inactive) | 0.449 | -0.0719 | 0.16 | 0.11 | 0.526 | -0.836 (inactive) | -0.0547 | 4.81 (inactive) | 0.491 (inactive) | 0.499 (inactive) | 0.549 (inactive) | -0.725 | 2.44 (inactive) | 1.52 (inactive) | 0.451 |
| C#C[C@H](O[Si](C#Cc1ccccc1)(C(C)C)C(C)C)c1ccccc1 | -0.0449 | -1.33 (inactive) | -0.368 (inactive) | -0.258 (inactive) | 6.27 (inactive) | -0.636 | -0.242 | -0.234 | -0.543 | -0.154 | -0.0719 (inactive) | 0.22 | 0.876 (inactive) | 0.924 (inactive) | -1.54 (inactive) | 0.234 (inactive) | -0.801 | 0.146 (inactive) | -0.779 (inactive) | -2.37 |
| COC(=O)C(CC#Cc1ccc2c(c1)[C@]1(C(=O)N2)[C@H](C(=O)N2CCCCCCC2)[C@H]2C(=O)O[C@H](c3ccccc3)[C@H](c3ccccc3)N2[C@@H]1c1ccc(O)cc1)C(=O)OC | -0.593 | -4.23 (inactive) | 0.144 (inactive) | 0.0736 (inactive) | -0.928 (inactive) | -1.01 | 0.539 | -0.998 | -0.529 | -0.657 | 0.752 (inactive) | 0.297 | 0.561 (inactive) | -0.312 (inactive) | -0.221 (inactive) | -1.18 (inactive) | 1.28 | 0.455 (inactive) | 0.264 (inactive) | 0.147 |
| CCCC[C@@H]1C[C@H]1[C@@H](NC(=O)c1ccccc1)c1ccccc1C(F)(F)F | 0.175 | 0.0018 (inactive) | -0.0632 (inactive) | 1.73 (inactive) | 1.17 (inactive) | 1.84 | 0.319 | -0.113 | 0.322 | -0.654 | -0.94 (inactive) | 0.747 | -0.247 (inactive) | 0.803 (inactive) | -0.429 (inactive) | 0.422 (inactive) | 0.807 | 0.566 (inactive) | -1.02 (inactive) | 0.262 |
